“And” between values parts separate entries of the source, which are not always exact repeats. Equal entries are not always repeated. Results filed as inconclusive are left out. Unmarked numbers belong to inactive results. The source made the active and inactive calls. Calls come from the whole dose curve; as a rule, active = well fitted cell-killing curve with a large enough effect in the repeat runs; inconclusive = weak or mixed curves, or effect the other way; inactive = flat fitted curve, though single readings scatter.
% is set by controls: 0 for no effect and ±100 for the full control effect; potency is the fitted concentration of half-maximal effect.

A short description of the first experiment: cAMP Responsive Elements (CRE) small molecule antagonists, cell-based qHTS assay: qHTS cell viability counter screen (AID 2060913). Note: nearly all actives have a fitted effect of over 40% in size. Particulars: CRE-bla HEK293T viability, CellTiter-Glo luminescence, 5 h; series mostly up to 92.4 µM; viability change, negative = cytotoxic: at the top concentration. Summed up:
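Cytotoxicity counter screen multiplexed with the CRE-bla antagonist read: HEK293T cells in DMEM with dialyzed FBS and 25 mM HEPES were treated 3 hrs under 0.25 uM final NKH477, then viability measured by CellTiter-Glo luminescence.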
For the molecule `Nc1nc(N)nc(Cl)n1`, the “viability change, negative = cytotoxic” value was 1.35%.

Take `CN(C)C(=O)C(c1ccccc1)c1ccccc1`: the Potency entry was “inactive”.

As for `CN1C2CCC(C)(C)C1CC(OC(=O)C(O)(c1cccs1)c1cccs1)C2` (stereo not given), the “viability change, negative = cytotoxic” value is -3.24% [at 42.5 µM].

As to `COc1cc(OC)nc(NC(=O)NS(=O)(=O)c2ncccc2C(=O)N(C)C)n1`, the “viability change, negative = cytotoxic” value was 5.99%.

For `CNC(=O)Oc1c(C(C)(C)C)cc(C)cc1C(C)(C)C`, the “viability change, negative = cytotoxic” value is -9.47%.

Regarding `C=CCC1(C(C)CC)C(=O)NC(=O)NC1=O` (stereo not given), the “viability change, negative = cytotoxic” value was -1.44% [at 42.5 µM].

For `CCN(C)N=O`, the “viability change, negative = cytotoxic” value is 1.14%.

In the case of `CC(=O)[O-].CC(=O)[O-].O.O.O.[Pb+2]`, the “viability change, negative = cytotoxic” value is 1.19%.

On to `CC(C)CC(C)N` (stereo not given), for which the “viability change, negative = cytotoxic” value was -1.38%.

With `Cc1cc(C(F)(C(F)(F)F)C(F)(F)F)ccc1NC(=O)c1cccc(I)c1C(=O)NC(C)(C)CS(C)(=O)=O`, the “viability change, negative = cytotoxic” value was 12.7% [at 42.5 µM].

Regarding `CC(C)CCON=O`, the “viability change, negative = cytotoxic” value is 4.57%.

As to `COc1ccc(-c2ccccc2)cc1NNC(=O)OC(C)C`, the “viability change, negative = cytotoxic” value is -12.1%.

On to `CCCCN(CCCC)C(=S)[S-].CCCCN(CCCC)C(=S)[S-].[Ni+2]`, for which the “viability change, negative = cytotoxic” value was -0.294% [at 42.5 µM].

For the molecule `CCOC(=O)NC(C)(C)Cc1ccc(Cl)cc1`, the “viability change, negative = cytotoxic” value is -2.5% [at 42.5 µM].

`CCNc1nc(NC(C)(C)C)nc(SC)n1`: the Potency entry was “inactive”.

On to `O=C(NCO)NCO`, for which the “viability change, negative = cytotoxic” value was 3.21%.

`ClC1=C(Cl)[C@]2(Cl)[C@H]3[C@H]([C@H]4C=C[C@H]3C4)[C@@]1(Cl)C2(Cl)Cl`: the “viability change, negative = cytotoxic” value was -7.51%.

Turning to `COP(=O)(OC)Oc1ccc([N+](=O)[O-])cc1`, the “viability change, negative = cytotoxic” value is -18.6%.

For `C#CC(C)(C)O`, the “viability change, negative = cytotoxic” value is -8.3%.

Consider `C[C@]12CC[C@H]3[C@@H](CCC4=CC(=O)CC[C@@]43C)[C@@H]1CC[C@@H]2C(=O)O`, for which the “viability change, negative = cytotoxic” value was 9.44% [at 42.5 µM].

As for `CC(C)(C)N(NC(=O)c1ccc(Cl)cc1)C(=O)c1ccccc1`, the “viability change, negative = cytotoxic” value was 0.7%.

Regarding `Cc1ncc2n1-c1ccc(Cl)cc1C(c1ccccc1F)=NC2`, the “viability change, negative = cytotoxic” value is 8.75% [at 42.5 µM].

With `CN(C)C(=S)SSC(=S)N(C)C`, the Potency was 12 µM (active) and 9.69 µM (active) and 7.5 µM (active).

As for `CCOC(=O)NC(=S)Nc1ccccc1NC(=S)NC(=O)OCC`, the “viability change, negative = cytotoxic” value was -2.68%.

For `c1ccc2c(c1)CCNC2`, the “viability change, negative = cytotoxic” value is 3.71%.

On to `CC(C)(C)OC(=O)c1ncn2c1[C@@H]1CCCN1C(=O)c1c(Br)cccc1-2`, for which the “viability change, negative = cytotoxic” value was 0.159% [at 42.5 µM].

On to `O=[N+]([O-])C(Br)(CO)CO`, for which the “viability change, negative = cytotoxic” value is -1.38%.

Turning to `O=C(NC(=O)c1c(F)cccc1F)Nc1cc(Cl)c(OC(F)(F)C(F)C(F)(F)F)cc1Cl` (stereo not given), the Potency entry is “inactive”.

With `CC(=O)[C@H]1CC[C@H]2[C@@H]3CC[C@H]4C[C@](C)(O)CC[C@]4(C)[C@H]3CC[C@]12C`, the “viability change, negative = cytotoxic” value is 0.932% [at 42.5 µM].

As to `[CH3][Sn]([Cl])([Cl])[Cl]`, the Potency entry is “inactive”.

Turning to `O=C1CN=C(c2ccccc2)c2cc([N+](=O)[O-])ccc2N1`, the “viability change, negative = cytotoxic” value is -0.073% [at 42.5 µM].

On to `COC[C@H](C)N(C(=O)CCl)c1c(C)csc1C`, for which the “viability change, negative = cytotoxic” value was -2.88%.

For the molecule `CC(C)(C)c1ccccc1O`, the Potency entry is “inactive”.

Take `ClCC(Br)CBr` (stereo not given): the “viability change, negative = cytotoxic” value is 5.43%.

`CCOP(=S)(OCC)Oc1nc(Cl)c(Cl)cc1Cl`: the “viability change, negative = cytotoxic” value was -8.45%.

For the molecule `Nc1c(Cl)cc([N+](=O)[O-])cc1Cl`, the “viability change, negative = cytotoxic” value was -15.2%.

Consider `C1CCC2CCCCC2C1` (stereo not given), for which the “viability change, negative = cytotoxic” value is 5.31%.

As to `C[Si](Cn1cncn1)(c1ccc(F)cc1)c1ccc(F)cc1`, the Potency entry is “inactive”.

In the case of `Nc1ccccc1-c1ccccc1`, the “viability change, negative = cytotoxic” value is 4.16%.

As for `C=CCOC(N)=O`, the “viability change, negative = cytotoxic” value is -0.446%.

The next experiment is described as follows: cAMP Responsive Elements (CRE) small molecule agonists, cell-based qHTS assay: qHTS cell viability counter screen (AID 2060914). Note: nearly all actives have a fitted effect of over 50% in size. Particulars: CRE-bla HEK293T viability, CellTiter-Glo luminescence, 5 h; series mostly up to 92.4 µM; activity change, negative = cytotoxicity: at the top concentration. Summed up: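 CRE-bla HEK293T cells in 10% dialyzed FBS medium were exposed to compounds for 3 h at 37C after 18 h plating. CellTiter-Glo was then added in the same wells, and luminescence was read after 30 min at room temperature.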
As to `Nc1nc(N)nc(Cl)n1`, the “activity change, negative = cytotoxicity” value is 7.3%.

In the case of `CN(C)C(=O)C(c1ccccc1)c1ccccc1`, the Potency result was “inactive”.

Regarding `CN1C2CCC(C)(C)C1CC(OC(=O)C(O)(c1cccs1)c1cccs1)C2` (stereo not given), the “activity change, negative = cytotoxicity” value was 0.661% [at 42.5 µM].

Consider `COc1cc(OC)nc(NC(=O)NS(=O)(=O)c2ncccc2C(=O)N(C)C)n1`, for which the “activity change, negative = cytotoxicity” value was -0.191%.

Turning to `CNC(=O)Oc1c(C(C)(C)C)cc(C)cc1C(C)(C)C`, the “activity change, negative = cytotoxicity” value is -0.15%.

With `C=CCC1(C(C)CC)C(=O)NC(=O)NC1=O` (stereo not given), the “activity change, negative = cytotoxicity” value is -0.612% [at 42.5 µM].

`CCN(C)N=O`: the “activity change, negative = cytotoxicity” value was 5.14%.

Regarding `CC(=O)[O-].CC(=O)[O-].O.O.O.[Pb+2]`, the “activity change, negative = cytotoxicity” value was 5.23%.

As for `CC(C)CC(C)N` (stereo not given), the “activity change, negative = cytotoxicity” value is -1.98%.

`Cc1cc(C(F)(C(F)(F)F)C(F)(F)F)ccc1NC(=O)c1cccc(I)c1C(=O)NC(C)(C)CS(C)(=O)=O`: the “activity change, negative = cytotoxicity” value is 12.5% [at 42.5 µM].

`CC(C)CCON=O`: the “activity change, negative = cytotoxicity” value is -4.77%.

Take `COc1ccc(-c2ccccc2)cc1NNC(=O)OC(C)C`: the “activity change, negative = cytotoxicity” value is -5.22%.

Regarding `CCCCN(CCCC)C(=S)[S-].CCCCN(CCCC)C(=S)[S-].[Ni+2]`, the “activity change, negative = cytotoxicity” value is -5.66% [at 42.5 µM].

Turning to `CCOC(=O)NC(C)(C)Cc1ccc(Cl)cc1`, the “activity change, negative = cytotoxicity” value is 8.64% [at 42.5 µM].

As to `CCNc1nc(NC(C)(C)C)nc(SC)n1`, the Potency result is “inactive”.

With `O=C(NCO)NCO`, the “activity change, negative = cytotoxicity” value was 8.93%.

`ClC1=C(Cl)[C@]2(Cl)[C@H]3[C@H]([C@H]4C=C[C@H]3C4)[C@@]1(Cl)C2(Cl)Cl`: the “activity change, negative = cytotoxicity” value is -21.6%.

Turning to `COP(=O)(OC)Oc1ccc([N+](=O)[O-])cc1`, the “activity change, negative = cytotoxicity” value was 1.45%.

As for `C#CC(C)(C)O`, the “activity change, negative = cytotoxicity” value is -10.3%.

With `C[C@]12CC[C@H]3[C@@H](CCC4=CC(=O)CC[C@@]43C)[C@@H]1CC[C@@H]2C(=O)O`, the “activity change, negative = cytotoxicity” value was 5.88% [at 42.5 µM].

As for `CC(C)(C)N(NC(=O)c1ccc(Cl)cc1)C(=O)c1ccccc1`, the “activity change, negative = cytotoxicity” value was 12.1%.

As to `Cc1ncc2n1-c1ccc(Cl)cc1C(c1ccccc1F)=NC2`, the “activity change, negative = cytotoxicity” value is 1.35% [at 42.5 µM].

As to `CN(C)C(=S)SSC(=S)N(C)C`, the Potency was 12 µM (active) and 27.3 µM (active) and 16.8 µM (active).

Take `CCOC(=O)NC(=S)Nc1ccccc1NC(=S)NC(=O)OCC`: the “activity change, negative = cytotoxicity” value is 20%.

Take `c1ccc2c(c1)CCNC2`: the “activity change, negative = cytotoxicity” value is -3.59%.

For the molecule `CC(C)(C)OC(=O)c1ncn2c1[C@@H]1CCCN1C(=O)c1c(Br)cccc1-2`, the “activity change, negative = cytotoxicity” value is 9.17% [at 42.5 µM].

With `O=[N+]([O-])C(Br)(CO)CO`, the “activity change, negative = cytotoxicity” value is 16.2%.

Consider `O=C(NC(=O)c1c(F)cccc1F)Nc1cc(Cl)c(OC(F)(F)C(F)C(F)(F)F)cc1Cl` (stereo not given), for which the “activity change, negative = cytotoxicity” value is -17.5%.

Take `CC(=O)[C@H]1CC[C@H]2[C@@H]3CC[C@H]4C[C@](C)(O)CC[C@]4(C)[C@H]3CC[C@]12C`: the “activity change, negative = cytotoxicity” value is -0.451% [at 42.5 µM].

For the molecule `[CH3][Sn]([Cl])([Cl])[Cl]`, the Potency result was “inactive”.

In the case of `O=C1CN=C(c2ccccc2)c2cc([N+](=O)[O-])ccc2N1`, the “activity change, negative = cytotoxicity” value is -0.688% [at 42.5 µM].

On to `COC[C@H](C)N(C(=O)CCl)c1c(C)csc1C`, for which the “activity change, negative = cytotoxicity” value is -3.18%.

For `CC(C)(C)c1ccccc1O`, the Potency result was “inactive”.

On to `ClCC(Br)CBr` (stereo not given), for which the “activity change, negative = cytotoxicity” value is -14.3%.

Regarding `CCOP(=S)(OCC)Oc1nc(Cl)c(Cl)cc1Cl`, the “activity change, negative = cytotoxicity” value is -17.4%.

Take `Nc1c(Cl)cc([N+](=O)[O-])cc1Cl`: the Potency result is “inactive”.

In the case of `C1CCC2CCCCC2C1` (stereo not given), the “activity change, negative = cytotoxicity” value is 10.6%.

With `C[Si](Cn1cncn1)(c1ccc(F)cc1)c1ccc(F)cc1`, the Potency entry is “inactive”.

Take `Nc1ccccc1-c1ccccc1`: the “activity change, negative = cytotoxicity” value was 2.35%.

Turning to `C=CCOC(N)=O`, the “activity change, negative = cytotoxicity” value was 9.39%.

The record behind these values is PubChem BioAssay (Tox21).
